Measured values reported in PubChem BioAssay.
Active and inactive are the calls of the source. Unless noted, no rule for the calls is given here.

Tests used:
[1] = HepG2 liver cancer cell viability effects, profiling panel, resazurin fluorescence, 24 h, PK04 Diversity Set (AID 1172); settings: higher = more signal; also: test concentration not given here
[2] = basal S. cerevisiae growth modulation, no modifier, primary screen, OD600, strain BY4716, 24 h, basal condition (AID 1173); settings: OD600, 24 h, higher = more signal, called active from +8 up or from −8 down
[3] = MM1S myeloma cell viability, profiling panel, resazurin fluorescence, basal, 24 h, PK04 Diversity Set (AID 1174); settings: higher = more signal, called active from +8 up or from −8 down;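 also: MM1S multiple myeloma cell line; test concentration not given here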
[4] = target: Dihydroorotate dehydrogenase (quinone), mitochondrial (Plasmodium falciparum (isolate 3D7)) (UniProt Q08210); experiment: PfDHODH enzyme inhibitors, primary screen, biochemical, C-terminal His tag, absorbance 600 nm (AID 1175); settings: DCIP absorbance 600 nm, higher = more signal, called active from +8 up or from −8 down;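 also: recombinant parasite enzyme with a five histidine tag at its C terminus; test concentration not given here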
Chain of Dihydroorotate dehydrogenase (quinone), mitochondrial (Plasmodium falciparum (isolate 3D7)) (Q08210 whole entry, looked up): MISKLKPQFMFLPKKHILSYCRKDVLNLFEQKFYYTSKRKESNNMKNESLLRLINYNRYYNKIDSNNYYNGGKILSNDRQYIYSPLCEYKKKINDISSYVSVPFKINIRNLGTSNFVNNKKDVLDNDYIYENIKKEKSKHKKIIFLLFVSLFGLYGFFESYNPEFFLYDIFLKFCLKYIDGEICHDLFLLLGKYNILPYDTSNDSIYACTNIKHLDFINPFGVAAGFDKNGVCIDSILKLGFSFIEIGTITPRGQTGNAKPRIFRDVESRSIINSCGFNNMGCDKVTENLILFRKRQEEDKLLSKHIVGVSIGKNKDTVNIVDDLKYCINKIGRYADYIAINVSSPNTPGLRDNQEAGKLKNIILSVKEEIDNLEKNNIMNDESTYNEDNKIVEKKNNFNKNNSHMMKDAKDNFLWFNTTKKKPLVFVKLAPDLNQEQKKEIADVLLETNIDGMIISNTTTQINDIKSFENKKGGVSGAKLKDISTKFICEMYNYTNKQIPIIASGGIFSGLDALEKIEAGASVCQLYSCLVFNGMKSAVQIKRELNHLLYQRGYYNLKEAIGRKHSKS

[5] = P. aeruginosa biofilm formation inhibitors, primary screen, strain PAO1, LB-PBS medium, absorbance 600 nm (AID 1176); also: test concentration not given here; settings: P. aeruginosa PAO1 growth/biofilm, A600, 12 h; higher = more signal
[6] = S. cerevisiae RM11-1a growth modifiers, primary screen, strain RM11-1a, OD600, basal, 24 h (AID 1177); settings: OD600, 24 h, higher = more signal, called active from +8 up or from −8 down;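 also: cultures grown under basal conditions with no added stressor; test concentration not given here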
[7] = E. coli acrAB mutant growth effects, primary screen, E. coli filamentation inducers, strain DRC39, OD650, 24 h (AID 1178); settings: higher = more signal, called active from +8 up or from −8 down;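 also: growth measured as culture turbidity by optical density at 650 nm; test concentration not given here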
[8] = E. coli acrAB mutant growth effects, primary screen, E. coli filamentation inducers, strain DRC39, OD650, 48 h (AID 1179);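 also: screen aims at cell division blockers that make cells filament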; settings: E. coli DRC39 delta-acrAB growth, higher = more signal, called active from +8 up or from −8 down
[9] = RPMI8226 myeloma cell viability, profiling panel, resazurin fluorescence, basal, 24 h, PK04 Diversity Set (AID 1180); settings: higher = more signal;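 also: RPMI8826 multiple myeloma cell line at 5000 cells per well; test concentration not given here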
[10] = target: E3 ubiquitin-protein ligase XIAP (Homo sapiens) (UniProt P98170); experiment: XIAP binders, primary screen, biophysical, small-molecule microarray, fluorescence 635 nm (AID 1181); settings: small-molecule microarray binding, higher = more signal;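 also: score merges 667 nm emission and signal to noise over triplicate slides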
Chain of E3 ubiquitin-protein ligase XIAP (Homo sapiens) (P98170 whole entry, looked up): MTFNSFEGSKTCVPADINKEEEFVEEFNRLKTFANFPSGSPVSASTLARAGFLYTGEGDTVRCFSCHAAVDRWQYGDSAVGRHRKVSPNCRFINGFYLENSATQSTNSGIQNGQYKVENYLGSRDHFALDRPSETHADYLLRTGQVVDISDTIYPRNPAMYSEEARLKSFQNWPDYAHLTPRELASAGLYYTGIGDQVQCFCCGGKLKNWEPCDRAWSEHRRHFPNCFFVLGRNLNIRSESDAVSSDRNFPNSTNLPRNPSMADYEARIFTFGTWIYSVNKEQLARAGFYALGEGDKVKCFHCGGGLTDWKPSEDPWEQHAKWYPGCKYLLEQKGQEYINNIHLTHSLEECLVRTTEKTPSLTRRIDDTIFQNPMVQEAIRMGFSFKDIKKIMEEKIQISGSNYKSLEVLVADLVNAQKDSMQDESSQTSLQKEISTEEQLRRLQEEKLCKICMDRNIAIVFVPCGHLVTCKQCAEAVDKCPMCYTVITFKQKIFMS

| Compound | z-score [1] | z-score [2] | z-score [3] | composite z-score [4] | z-score [5] | z-score [6] | z-score [7] | z-score [8] | z-score [9] | composite z-score [10] |
| --- | --- | --- | --- | --- | --- | --- | --- | --- | --- | --- |
| [N-]=[N+]=NCc1ccccc1C[C@]1(C(=O)NCC(O)CO)N=C(c2ccc(OCCCO)cc2)O[C@H]1c1ccccc1N=[N+]=[N-] (stereo not given in full) | 0.207 | 0.664 (inactive) | -0.403 (inactive) | 1.83 (inactive) | 0.208 (inactive) | 2.8 (inactive) | 1.22 (inactive) | 0.0128 (inactive) | -0.986 | -0.0057 |
| C=C(CCCC)C(=O)CC[C@H](OC(=O)c1cccnc1)c1cccc(OCCO)c1 | -0.53 | 0.704 (inactive) | -1.29 (inactive) | -0.455 (inactive) | -0.21 (inactive) | 1.7 (inactive) | 0.477 (inactive) | 0.262 (inactive) | -2.01 | -0.0582 |
| O=C1O[C@@H](c2ccccc2)[C@@H](c2ccccc2)N2[C@@H](c3ccc(OCCO)cc3)[C@]3(C(=O)Nc4ccccc43)[C@@H](C(=O)Nc3nc4ccccc4s3)[C@H]12 | -0.489 | 0.0135 (inactive) | -1.52 (inactive) | -0.308 (inactive) | 3.18 (inactive) | 1.97 (inactive) | -0.595 (inactive) | 0.29 (inactive) | -1.55 | 0.148 |
| C=CCC(OC(C)=O)[C@@H]1[C@@H](N(Cc2ccc(-c3ccccc3)cc2)C(=O)Cc2ccc(OC)cc2)c2cc(OCCCO)ccc2N1C(=O)c1ccc2ccccc2n1 (stereo not given in full) | 0.0252 | -0.594 (inactive) | 0.525 (inactive) | -0.574 (inactive) | -0.24 (inactive) | -1.15 (inactive) | 1.29 (inactive) | 0.644 (inactive) | 1.07 | -0.266 |
| CCCCC(O)C1C=CC2C(=O)N(C3CCCCC3)C(=O)C2N1Nc1ccc(OC)cc1 (stereo not given) | -0.414 | -2.57 (inactive) | -0.496 (inactive) | 1.12 (inactive) | 0.89 (inactive) | 0.669 (inactive) | -1.01 (inactive) | -0.584 (inactive) | -0.369 | 0.0617 |
| CCCCCCc1nc(CCCc2cc3c(c(CCCCCC)n2)[Si](C(C)C)(C(C)C)OC3)cc2c1[Si](C(C)C)(C(C)C)OC2 | -0.0097 | -0.528 (inactive) | 0.129 (inactive) | -2.32 (inactive) | 0.374 (inactive) | 0.539 (inactive) | -0.214 (inactive) | -0.728 (inactive) | -0.655 | -0.0829 |
| [N-]=[N+]=NCc1ccccc1[C@@H]1OC(c2ccc(OCCCO)cc2)=N[C@]1(Cc1ccccc1N=[N+]=[N-])C(=O)NCc1ccccc1 | 0.206 | 1.15 (inactive) | -0.0978 (inactive) | 0.139 (inactive) | 0.603 (inactive) | 1.27 (inactive) | -0.954 (inactive) | -1.96 (inactive) | -1.46 | 0.0852 |
| COC(=O)C1=CC(CCCO)=CC(C2CC2)N(Cc2sc3ccccc3c2Cl)C=C1C(=O)OC (stereo not given) | -0.908 | -1.32 (inactive) | -0.944 (inactive) | -4.56 (inactive) | -0.0065 (inactive) | 1.61 (inactive) | 0.386 (inactive) | -0.444 (inactive) | -0.691 | -0.0172 |
| COc1ccc([Si](C)(C)[C@H]2[C@H](CC(=O)N(CCO)Cc3ccccc3)O[C@@]3(C(=O)N(Cc4cccc(N5CCC5=O)c4)c4ccccc43)[C@@H]2C)cc1 | -0.412 | -0.0113 (inactive) | -2.76 (inactive) | -1.19 (inactive) | 0.295 (inactive) | 1.17 (inactive) | 0.405 (inactive) | 0.169 (inactive) | -3.11 | 0.0259 |
| CCN(CC)c1ccc(N2CC=CC34O[C@@H]5C=CCCOC(=O)C5[C@H]3C(=O)N(CCCCCO)[C@@H]4C2=O)cc1 (stereo not given in full) | 1.72 | -0.8 (inactive) | 0.974 (inactive) | -0.644 (inactive) | 0.165 (inactive) | -0.866 (inactive) | 2.21 (inactive) | 2.23 (inactive) | 1.16 | 0.354 |
| COC(=O)[C@@]1(Cc2ccccc2)[C@H]2c3cc(C(=O)N(C)C)n(Cc4cc(C)n(C)n4)c3C[C@H]2CN1C(=O)c1ccccc1 | -1.03 | 0.289 (inactive) | -0.99 (inactive) | -0.857 (inactive) | 0.687 (inactive) | -0.211 (inactive) | -1.12 (inactive) | -0.944 (inactive) | -0.566 | 0.0737 |
| O=c1oc(-c2ccccc2)nc2cc(Br)ccc12 | -0.284 | -2.41 (inactive) | 0.0202 (inactive) | 0.336 (inactive) | 0.0493 (inactive) | 1.6 (inactive) | -0.117 (inactive) | -0.39 (inactive) | -0.194 | 0.208 |
| O=C1OCC=C[C@H]2OC34C=CCN(c5ccc6ccccc6c5)C(=O)[C@H]3N(CCCO)C(=O)[C@@H]4[C@@H]12 (stereo not given in full) | -0.364 | -0.82 (inactive) | -0.712 (inactive) | -0.959 (inactive) | -0.385 (inactive) | -0.13 (inactive) | -0.265 (inactive) | -0.641 (inactive) | -2.41 | -0.181 |
| [N-]=[N+]=NCc1ccccc1C[C@@]1(C(=O)N2CCOCC2)N=C(c2ccc(OCCCO)cc2)O[C@@H]1c1ccccc1CN=[N+]=[N-] | -0.638 | 0.418 (inactive) | -2.22 (inactive) | -0.346 (inactive) | 2.03 (inactive) | 1.19 (inactive) | 0.296 (inactive) | 1.06 (inactive) | -1.46 | -0.138 |
| O=C1OCCC/C=C\[C@H]2OC34C=CCN(Cn5nnc6ccccc65)C(=O)[C@H]3N(CCCCCO)C(=O)[C@@H]4C12 (stereo not given in full) | 0.502 | -0.419 (inactive) | 0.812 (inactive) | -1.01 (inactive) | 0.193 (inactive) | -0.564 (inactive) | 0.376 (inactive) | -0.0083 (inactive) | 0.692 | 0.178 |
| COC(=O)[C@@]1(Cc2ccc(OC)cc2)[C@H]2c3cc(C(=O)N4CCCC4)n(CCc4c[nH]c5cc(F)ccc45)c3C[C@H]2CN1C(=O)c1ccccc1 | -0.679 | 1.15 (inactive) | -0.502 (inactive) | 0.461 (inactive) | 0.964 (inactive) | 0.473 (inactive) | -0.29 (inactive) | -0.141 (inactive) | -0.642 | 0.172 |
| CC(C)CNC(=O)[C@@]1(c2ccc([N+](=O)[O-])cc2)CC(=O)N(CC23CC4CC(CC(C4)C2)C3)[C@@H]1c1ccc(CO)cc1 | -1.69 | -0.565 (inactive) | -2.08 (inactive) | -1.23 (inactive) | 0.913 (inactive) | -0.813 (inactive) | 0.629 (inactive) | 1.25 (inactive) | -3.32 | -0.193 |
| O=C1O[C@H](c2ccccc2)[C@H](c2ccccc2)N2[C@H]1[C@@H](C(=O)O)[C@]1(C(=O)Nc3ccc(C#CC4(O)CCCCCC4)cc31)[C@H]2c1ccc(OCCO)cc1 | 0.246 | -0.495 (inactive) | -0.249 (inactive) | -4.61 (inactive) | 1.07 (inactive) | 2.12 (inactive) | -0.184 (inactive) | -0.151 (inactive) | -0.317 | -0.0181 |
